Screening data from PubChem BioAssay.
Most compounds without a hit are left out; they make up all but 21% or so of the library.
Pf growth 48h = P. falciparum growth inhibition at 48 hours (one generation) | P. falciparum luciferase growth in erythrocytes, 48 h | Potency, µM (titrated, usually from 28.7 µM), inactives show top-dose activity change, negative = inhibition, most hits filed as inhibitors | 310,000 tested, 5.9% active | AID 504832; also: potency is read from the fitted curve at half-maximal effect; % is scaled to controls: 0 for no effect and ±100 for the full control effect
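Luciferase-expressing P. falciparum in infected erythrocytes (2% hematocrit, 0.1% parasitemia final) in RPMI 1640/0.5% Albumax were exposed to compound for 48 hours at 37 C, 5% CO2; growth read as luminescence.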
Shiga toxin inh = blocks Shiga toxin action in Vero cells | Vero cells, Shiga toxin protein synthesis inhibition reporter | inhibition, % at 38.7 µM | 290,000 tested, 9.2% active | AID 2315; in the data active = inhibition mostly above about 28%, no sharp cut-off; inactive = mostly below about 43%; also: 0% is about no effect
HCV inh = inhibitors of hepatitis C virus infection; 340,000 tested, 3.4% active; Huh7.5.1 HCVcc-Cre infection, luciferase reporter, 44 h; Potency, µM (highest dose often 41.8 µM), for the others: at the highest dose activity change, negative = inhibition, hits mostly inhibitors; also: potency is read from the fitted curve at half-maximal effect; % is scaled to controls: 0 for no effect and ±100 for the full control effect
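After 44 h co-culture of compound, cells and HCVcc-Cre (~0.5 moi), substrate is added for 15 min at room temperature and luciferase measured over 15 sec. Cells were seeded at 1,000/well and pre-cultured 4 h.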
CHX counter = counter-screen for Shiga toxin inhibitors: cycloheximide protein synthesis inhibition. cell reporter, cycloheximide protein synthesis inhibition counterscreen. max response, %. 300,000 tested, 12% active; in the data active = max response mostly above about 13%, no sharp cut-off; inactive = mostly below about 14%; also: read at 38.3 µM for the half of the compounds with a filed dose; 0% is about no effect
HCMV antiviral = human cytomegalovirus inhibition; HFF cells, HCMV-luciferase reporter, 72 h; active compounds read low; activity change, negative = inhibition, % at 57.5 µM; 410,000 tested, 4.5% active; AID 1259415; in the data active = activity change below about -60%; inconclusive = no clear call, values can overlap the other calls; inactive = above about -39%; also: % is scaled to controls: 0 for no effect and ±100 for the full control effect
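After 16 h attachment at 37C, HFF cells received test compound and HCMV-luciferase (1 PFU/cell); reporter luminescence read 72 h later, data normalized against buffer-only and known inhibitor Salinomycin.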
Pf growth 96h = inhibits malaria parasite growth, 96 h. 320,000 tested, 6.9% active. Potency, µM (highest dose often 28.7 µM), for the others: at the top dose activity change, negative = inhibition, hits mostly inhibitors. P. falciparum luciferase reporter growth, 96 h; also: potency is read from the fitted curve at half-maximal effect; % is scaled to controls: 0 for no effect and ±100 for the full control effect
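Parasite growth measured via integrated firefly luciferase reporter in P. falciparum. Infected erythrocytes at 2% hematocrit, 0.05% parasitemia final were treated 96 hours at 37 C under 5% CO2, and luminescence was read.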
Starred values were filed as active, the others as inactive; ! = a repeat was not active. Unless noted, calls follow the shape of the dose curve; as a rule, active = well fitted inhibition curve with a large enough effect; inconclusive = small, poorly fitted or top-dose-only effect, or another doubt; inactive = no such curve, though single readings can be large or run the other way.

CC(C)CNS(=O)(=O)c1cc(C(=O)OCC(=O)c2ccc3c(c2)OCCO3)c(Cl)cc1Cl was read as Pf growth 48h 7%, Shiga toxin inh -3, HCV inh -18%, CHX counter -3, HCMV antiviral -3 and Pf growth 96h -1%.
Screening COc1ccc(NC(=O)c2cccc3ccccc23)cc1 returned Pf growth 48h 85%, Shiga toxin inh 21, HCV inh -29%, CHX counter 20*, HCMV antiviral 95 and Pf growth 96h inconclusive.
For CNC(=S)NNC(=O)c1sccc1C the results were Pf growth 48h 12%, Shiga toxin inh 34, HCV inh 20%, CHX counter 18*, HCMV antiviral 13 and Pf growth 96h inconclusive.
CCN(CC)C(=O)CSc1nnc2nnc3cc(C)ccc3n12 was read as Pf growth 48h inconclusive, Shiga toxin inh -9, HCV inh 4%, CHX counter -2, HCMV antiviral -67* and Pf growth 96h -23%.
Cc1ccc(-c2cn(-c3ccccc3)c3[n+]2CCCS3)cc1 was read as Pf growth 48h 1µM*, Shiga toxin inh 32, HCV inh inconclusive, CHX counter -3, HCMV antiviral -93* and Pf growth 96h 0.37µM*!.
O=C(NC1=NCCS1)c1cccs1 was read as Pf growth 48h inconclusive, Shiga toxin inh 11, HCV inh 14%, CHX counter -3, HCMV antiviral 14 and Pf growth 96h inconclusive.
`CCCCOC(=O)c1ccc(NC(=O)CC2NCCNC2=O)cc1` (stereo not drawn) gave HCMV antiviral 30.
For CCCCCOc1ccc(NC(=O)Cn2c(-c3nonc3N)nc3ccccc32)cc1 the results were HCMV antiviral -16.
For CN(C)c1ccc(/C=C(\NC(=O)c2ccccc2)C(=O)NCCCN2CCOCC2)cc1 the results were Pf growth 48h 13%, Shiga toxin inh -27, HCV inh 30%, CHX counter 6, HCMV antiviral -11 and Pf growth 96h 15%.
Screening COc1ccc(C(=O)Oc2cccc(Nc3ncnc4ccccc34)c2)cc1OC returned Pf growth 48h 12%, Shiga toxin inh 3, HCV inh inconclusive, CHX counter 8, HCMV antiviral -18 and Pf growth 96h 2.3µM*.
`COc1cccc(CNc2ccc3c(c2)ncn3C)c1OC` gave Pf growth 48h inconclusive, Shiga toxin inh 23, HCV inh 8%, CHX counter 19*, HCMV antiviral -9 and Pf growth 96h -10%.
CCOC(=O)C1CCCN(c2c(NCCc3ccc(Cl)cc3)c(=O)c2=O)C1 (stereo not drawn) was read as Pf growth 48h inconclusive, Shiga toxin inh -8, HCV inh 8%, CHX counter 2, HCMV antiviral 67 and Pf growth 96h inconclusive.
